Results reported in PubChem BioAssay AID1159580 (chemical genetic matrix, 2015).
Values joined by “and” are separate entries in the source; they are usually repeats but may differ in a detail not shown here. Equal values may be shown once. The whole screen tested about 5,500 compounds, of which about 2,000 (36%) were called active. Another 18% or so got no clear call; they are omitted. No stated cut-off is given here; in the data, active means normalized growth mostly below about 0.91 (no sharp cut-off); inconclusive means no clear call, values can overlap the other calls; inactive means mostly above about 0.92. This is one part of the list.

Test: chemical genetic growth profiling, strain panel (AID 1159580);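 further: tested at 20 µM; growth read once vehicle control cultures reached saturation at 30 °C; 1 = growth at the plate median or of vehicle wells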
Conditions: S. cerevisiae deletion strains, growth OD

Measured: normalized growth

C[C@H](N)[C@H](O)c1cccc(O)c1
inactive: locus YAL021C, strain ccr4, stronger effect = lower value 1 | locus YAL026C, strain drs2, stronger effect = lower value 1.01 | locus YAL030W, strain snc1, stronger effect = lower value 1 | locus YBL061C, strain skt5, stronger effect = lower value 1.01 | locus YBR009C, strain hhf1, stronger effect = lower value 1.02 | locus YBR021W, strain FUR4, stronger effect = lower value 1.04 | locus YBR023C, strain chs3, stronger effect = lower value 1.02 | locus YBR171W, strain sec66, stronger effect = lower value 1.02 | locus YBR229C, strain ROT2, stronger effect = lower value 0.992 | locus YBR231C, strain swc5, stronger effect = lower value 1 | locus YBR279W, strain paf1, stronger effect = lower value 1.01 | locus YCL011C, strain gbp2, stronger effect = lower value 1 | locus YCL016C, strain dcc1, stronger effect = lower value 1.02 | locus YCL029C, strain bik1, stronger effect = lower value 0.985 | locus YCL061C, strain MRC1, stronger effect = lower value 1.01 | locus YCL069W, strain vba3, stronger effect = lower value 0.994 | locus YCR088W, strain abp1, stronger effect = lower value 1 | locus YDL005C, strain med2, stronger effect = lower value 1.01 | locus YDL035C, strain GPR1, stronger effect = lower value 0.983 | locus YDL040C, strain nat1, stronger effect = lower value 1 | locus YDL074C, strain BRE1, stronger effect = lower value 1.04 | locus YDL101C, strain DUN1, stronger effect = lower value 0.997 | locus YDL185W, strain tfp1, stronger effect = lower value 0.957 | locus YDL192W, strain arf1, stronger effect = lower value 0.99 | locus YDR001C, strain nth1, stronger effect = lower value 0.999 | locus YDR069C, strain doa4, stronger effect = lower value 1.01 | locus YDR101C, strain arx1, stronger effect = lower value 1 | locus YDR137W, strain rgp1, stronger effect = lower value 1.03 | locus YDR150W, strain NUM1, stronger effect = lower value 0.981 | locus YDR159W, strain sac3, stronger effect = lower value 1.03 | locus YDR162C, strain NBP2, stronger effect = lower value 0.986 | locus YDR195W, strain ref2 1 | locus YDR297W, strain sur2, stronger effect = lower value 1 | locus YDR318W, strain mcm21, stronger effect = lower value 0.997 | locus YDR334W, strain swr1, stronger effect = lower value 0.999 | locus YDR335W, strain msn5, stronger effect = lower value 0.994 | locus YDR388W, stronger effect = lower value 0.987 | locus YDR392W, strain spt3, stronger effect = lower value 1.02 | locus YDR502C, strain sam2, stronger effect = lower value 1 | locus YEL003W, strain gim4, stronger effect = lower value 1.01 | locus YEL037C, strain rad23, stronger effect = lower value 1 | locus YEL061C, strain CIN8 (second series), stronger effect = lower value 0.992 | locus YEL061C, strain CIN8, stronger effect = lower value 0.988 | locus YER015W, strain faa2, stronger effect = lower value 1.01 | locus YER016W, strain bim1, stronger effect = lower value 1.01 | locus YER110C, stronger effect = lower value 0.973 | locus YER111C, strain swi4, stronger effect = lower value 1 | locus YER155C, strain BEM2 (second series), stronger effect = lower value 0.995 | locus YER155C, strain BEM2, stronger effect = lower value 1.01 | locus YER167W, strain BCK2, stronger effect = lower value 0.989 | locus YFR010W, strain ubp6, stronger effect = lower value 1.01 | locus YGL078C, strain dbp3, stronger effect = lower value 0.995 | locus YGL086W, strain mad1, stronger effect = lower value 1.01 | locus YGL167C, strain pmr1, stronger effect = lower value 1.02 | locus YGL173C, strain kem1, stronger effect = lower value 1.01 | locus YGL227W, strain vid30, stronger effect = lower value 1 | locus YGL240W, strain doc1, stronger effect = lower value 1.01 | locus YGL248W, strain PDE1, stronger effect = lower value 1.02 | locus YGL253W, strain hxk2, stronger effect = lower value 1.01 | locus YGR078C, strain PAC10, stronger effect = lower value 1.01 | locus YGR135W, strain pre9, stronger effect = lower value 0.942 | locus YGR252W, strain gcn5, stronger effect = lower value 1.04 | locus YHR013C, strain ard1, stronger effect = lower value 1.02 | locus YHR027C, strain rpn1, stronger effect = lower value 1.02 | locus YHR030C, strain SLT2, stronger effect = lower value 0.979 and 1.02 | locus YHR079C, strain IRE1 (second series), stronger effect = lower value 0.999 | locus YHR079C, strain IRE1, stronger effect = lower value 1.02 | locus YHR094C, strain hxt1, stronger effect = lower value 0.979 | locus YHR129C, strain ARP1, stronger effect = lower value 0.997 | locus YHR142W, strain chs7, stronger effect = lower value 1 | locus YHR200W, strain rpn10, stronger effect = lower value 0.987 | locus YIL066C, strain RNR3, stronger effect = lower value 1 | locus YIL073C, strain SPO22, stronger effect = lower value 0.828 | locus YIL125W, strain kgd1, stronger effect = lower value 0.988 | locus YIR030C, strain dcg1, stronger effect = lower value 0.982 | locus YJL092W, strain hpr5, stronger effect = lower value 1.01 | locus YJL095W, strain BCK1 (second series), stronger effect = lower value 1.01 | locus YJL095W, strain BCK1, stronger effect = lower value 1.01 and 1.04 | locus YJL115W, strain asf1, stronger effect = lower value 1.01 | locus YJL129C, strain trk1, stronger effect = lower value 0.995 | locus YJL134W, strain LCB3, stronger effect = lower value 0.985 | locus YJL154C, strain vps35, stronger effect = lower value 0.997 | locus YJL164C, strain tpk1, stronger effect = lower value 1.01 | locus YJL166W, strain qcr8, stronger effect = lower value 1 | locus YJL168C, strain set2, stronger effect = lower value 0.999 | locus YJL187C, strain SWE1 (second series), stronger effect = lower value 0.996 | locus YJL187C, strain SWE1, stronger effect = lower value 1.01 | locus YJR043C, strain POL32, stronger effect = lower value 1.04 | locus YJR066W, strain TOR1, stronger effect = lower value 0.991 | locus YKL009W, strain mrt4, stronger effect = lower value 0.987 | locus YKL068W, stronger effect = lower value 0.977 | locus YKL085W, strain MDH1 (second series), stronger effect = lower value 0.984 | locus YKL085W, strain MDH1, stronger effect = lower value 0.984 | locus YKL160W, strain elf1, stronger effect = lower value 1 | locus YKR001C, strain vps1, stronger effect = lower value 0.998 | locus YKR026C, strain gcn3, stronger effect = lower value 1.01 | locus YKR091W, strain srl3, stronger effect = lower value 0.998 | locus YLL001W, strain dnm1, stronger effect = lower value 1.01 | locus YLL026W, stronger effect = lower value 1 | locus YLL041C, strain sdh2, stronger effect = lower value 1.01 | locus YLR027C, strain aat2, stronger effect = lower value 1.01 | locus YLR039C, strain RIC1, stronger effect = lower value 0.968 | locus YLR058C, strain SHM2, stronger effect = lower value 0.983 | locus YLR102C, strain apc9, stronger effect = lower value 0.993 | locus YLR113W, strain HOG1, stronger effect = lower value 1.07 | locus YLR221C, strain rsa3, stronger effect = lower value 1.01 | locus YLR258W, strain gsy2, stronger effect = lower value 1 | locus YLR262C, strain YPT6 (second series), stronger effect = lower value 1.03 | locus YLR262C, strain YPT6, stronger effect = lower value 0.963 | locus YLR268W, strain sec22, stronger effect = lower value 1.01 | locus YLR320W, strain mms22, stronger effect = lower value 1.02 | locus YLR330W, strain CHS5, stronger effect = lower value 0.985 | locus YLR342W, strain FKS1 (second series), stronger effect = lower value 0.98 | locus YLR342W, strain FKS1, stronger effect = lower value 1.01 | locus YLR357W, strain rsc2, stronger effect = lower value 0.993 | locus YLR370C, strain arc18, stronger effect = lower value 1.01 | locus YLR371W, strain rom2, stronger effect = lower value 1 | locus YLR384C, strain iki3, stronger effect = lower value 1.01 | locus YLR418C, strain cdc73, stronger effect = lower value 0.983 | locus YML016C, strain PPZ1, stronger effect = lower value 0.995 | locus YML032C, strain rad52, stronger effect = lower value 1.01 | locus YML120C, strain ndi1, stronger effect = lower value 1.01 | locus YML124C, strain tub3, stronger effect = lower value 0.991 | locus YMR058W, strain fet3, stronger effect = lower value 1 | locus YMR078C, strain ctf18, stronger effect = lower value 0.985 | locus YMR125W, strain sto1, stronger effect = lower value 1 | locus YMR129W, stronger effect = lower value 1 | locus YMR205C, strain PFK2, stronger effect = lower value 1.03 | locus YMR223W, strain ubp8, stronger effect = lower value 0.971 | locus YMR231W, strain pep5, stronger effect = lower value 1.02 | locus YMR263W, strain SAP30, stronger effect = lower value 0.995 | locus YMR307W, strain GAS1, stronger effect = lower value 1 | locus YNL067W, strain RPL9B, stronger effect = lower value 1.02 | locus YNL071W, strain lat1, stronger effect = lower value 0.997 | locus YNL153C, strain GIM3, stronger effect = lower value 1.04 | locus YNL183C, strain NPR1, stronger effect = lower value 0.989 | locus YNL209W, strain ssb2, stronger effect = lower value 1.01 | locus YNL233W, strain BNI4, stronger effect = lower value 1.05 | locus YNL248C, strain rpa49, stronger effect = lower value 1.01 | locus YNL250W, strain rad50, stronger effect = lower value 0.993 | locus YNL271C, strain bni1, stronger effect = lower value 0.997 | locus YNL298W, strain CLA4, stronger effect = lower value 0.993 | locus YNL307C, strain MCK1, stronger effect = lower value 1 | locus YNL322C, strain KRE1 (second series), stronger effect = lower value 1.01 | locus YNR049C, strain mso1, stronger effect = lower value 1.01 | locus YNR052C, strain pop2, stronger effect = lower value 0.993 | locus YOL012C, strain htz1 1.01 | locus YOL147C, strain pex11, stronger effect = lower value 0.978 | locus YOR001W, strain rrp6, stronger effect = lower value 1.01 | locus YOR061W, strain CKA2, stronger effect = lower value 0.996 | locus YOR069W, strain VPS5, stronger effect = lower value 0.985 | locus YOR070C, strain gyp1, stronger effect = lower value 1.01 | locus YOR080W, strain dia2, stronger effect = lower value 1.02 | locus YOR083W, strain WHI5, stronger effect = lower value 1.01 | locus YOR106W, strain vam3, stronger effect = lower value 1.02 | locus YOR136W, strain idh2, stronger effect = lower value 1.01 | locus YOR144C, strain elg1, stronger effect = lower value 0.996 | locus YOR184W, strain ser1, stronger effect = lower value 0.989 | locus YOR231W, strain MKK1, stronger effect = lower value 1.06 | locus YOR265W, strain rbl2, stronger effect = lower value 1.01 | locus YOR270C, strain vph1, stronger effect = lower value 1.01 | locus YOR290C, strain snf2, stronger effect = lower value 1.03 | locus YOR316C, strain cot1, stronger effect = lower value 0.99 | locus YPL051W, strain arl3, stronger effect = lower value 1.01 | locus YPL055C, strain LGE1, stronger effect = lower value 1.06 | locus YPL078C, strain atp4, stronger effect = lower value 1.01 | locus YPL106C, strain sse1, stronger effect = lower value 1.03 | locus YPL240C, strain hsp82, stronger effect = lower value 1.01 | locus YPL256C, strain CLN2, stronger effect = lower value 1.04 | locus YPR119W, strain clb2, stronger effect = lower value 0.995 | locus YPR141C, strain kar3, stronger effect = lower value 0.978 | locus YPR163C, strain tif3, stronger effect = lower value 0.987 | locus YPR167C, strain met16, stronger effect = lower value 1 | strain wtn01, stronger effect = lower value 0.998
